Assay [1] addresses Lysosomal acid glucosylceramidase (Homo sapiens) (UniProt P04062). Nature of the assay: Glucocerebrosidase-p2 (AID 348; in the data active = potency below about 10 µM; note: potency is the fitted concentration of half-maximal effect). The following applies: purified GBA, blue fluorogenic substrate, 40 min. In a few lines:
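Compounds titrated from 0.6 nM upwards against 0.2 nM enzyme in pH 5.9 citric acid/KH2PO4, taurocholate, tween-20; blue fluorogenic substrate 80 uM, 40 min room temperature, stopped and read Ex 365/Em 440 for AC50.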

Assay [2] can be described thus: AP1 Signaling Pathway (AID 357). Note: % is set by controls: 0 for no effect and ±100 for the full control effect. The following applies: ME-180 AP-1-bla reporter, EGF-induced, beta-lactamase ratio, 5 h; at 7.69 µM (top of the series) unless noted. In a few lines:
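ME-180 cells with beta-lactamase reporter under AP-1 response element, stimulated with EC50 EGF; compounds tested in titration series, 5 h at 37 °C. CCF4 substrate added 2.5 h at room temperature; 460/530 nm emission ratio gave %activity and AC50.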

Assay [3] addresses Cytochrome P450 1A2 (Homo sapiens) (UniProt P05177). Nature of the assay: p450-cyp1a2 (AID 410; calls by dose curve; note: potency is the fitted concentration of half-maximal effect;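 for activity change, negative = inhibition: -100% = full effect of reference inhibitor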). The following applies: recombinant CYP1A2, luciferin-ME demethylation, luminescence; series mostly up to 57 µM. In a few lines:
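20nM CYP1A2 with 100uM Luciferin-ME (at Km) in 100mM KPO4; compound preincubated 10 min, NADPH regeneration added, 60 min at room temperature. Luciferin quantified by luminescence after detection reagent; normalized to 57 uM furafylline.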

A short description of assay [4]: NFAT Signaling Pathway (AID 444).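 Note: carbachol stimulus at about its EC50 of 1 µM final; % is set by controls: 0 for no effect and ±100 for the full control effect.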 Conditions: Jurkat NFAT-bla M1, carbachol, beta-lactamase ratio, 5 h; at 7.69 µM (top of the series) unless noted. In a few lines: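 Jurkat cells carrying an NFAT-driven β-lactamase reporter and co-transfected muscarinic M1 receptor were treated with compound plus carbachol (1 uM final, an EC50 level) for 5 h at 37 °C. CCF4 loading followed for 1 h at RT; 460/530 nm ratio gave %activity.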

Assay [5] is described as follows: Stat Signaling Pathway (AID 446).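 Note: ME-180 cervical cancer cells given 40 pM IL-6 alongside compound; SIE-controlled beta-lactamase reporter measured as 460/530 nm FRET emission ratio; % is set by controls: 0 for no effect and ±100 for the full control effect.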 Conditions: ME-180 (cervical carcinoma) SIE beta-lactamase reporter, IL-6 stimulated, 5 h; at 7.69 µM (top of the series) unless noted. In a few lines:
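ME-180 cells carrying a SIE-driven beta-lactamase reporter are stimulated with 40 pM IL-6 for 5 h at 37C in the presence of compound. The 460/530 nm FRET substrate ratio is read after 2.5 h at RT. Data are normalised to 300 pM IL-6 and to 125 nM JAK inhibitor controls.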

In assay [6] the target is Glucocorticoid receptor (Homo sapiens) (UniProt P04150). Description: GR-EFC Redistribution (AID 451; calls by dose curve; note: potency is the fitted concentration of half-maximal effect). Conditions: CHO-K1 GR-EFC translocation, beta-gal luminescence, 2 h. In a few lines: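 CHO-K1 cells stably expressing nuclear-localized β-gal enzyme acceptor and GR fused C-terminally to the enzyme donor fragment; ligand-driven nuclear translocation restores β-gal by complementation. Compounds titrated up to 46 uM final, 2 h at 37 °C; luminescence read.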

Assay [7] deals with Mitogen-activated protein kinase 10 (Mus musculus) (UniProt Q61831). Description: JNK3 AlphaScreen Assay (AID 530).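 Note: kinase came from lysate of stimulated human HepG2 cells; signal reports phosphorylation of biotinylated GST-cJun 1-79 at Ser73 with 10 µM ATP; % is set by controls: 0 for no effect and ±100 for the full control effect.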 Conditions: JNK3 lysate, c-Jun phosphorylation; series mostly up to 57.1 µM. In a few lines: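 Inhibitors reduce antibody binding to phosphorylated biotin-cJun, lowering AlphaScreen luminescence. Lysates from HepG2 cells pre-activated by IL-1beta plus TNF-alpha supplied JNK3; compounds were titrated.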

Assay [8] has as its target 3',5'-cyclic-AMP phosphodiesterase 4B (Homo sapiens) (UniProt Q07343). Nature of the assay: qHTS Assay for Inhibitors of PDE-IV (AID 607; active = well fitted activation curve with a large enough effect in the main read-out, with a control signal flat, not every such curve was filed as active; note: % of control where 0% means no effect). Conditions: HEK293 ACTOne CNG channel cells, membrane potential fluorescence; series mostly up to 22.9 µM. Put shortly:
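HEK293 ACTOne cells with CNG channel (1000/well), endogenous PDE4; membrane potential dye, compounds up to 22.9 uM final. Fluorescence Ex 535/Em 590; RO 20-1724 (100 uM final) as reference.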
On the technique in general: qHTS replaces the single test concentration by a dilution series.

Assay [9] concerns the target Cytochrome P450 3A4 (Homo sapiens) (UniProt P08684). Nature of the assay: qHTS Assay for Activators of Cytochrome P450 3A4 (AID 885; active = well fitted curve in the direction sought with a large enough effect; an effect the other way counts as inactive or inconclusive; note: nearly all actives have a fitted effect of over 65% in size). The following applies: recombinant CYP3A4, Luciferin-PPXE luminescence, 60 min; series mostly up to 57.1 µM. In a few lines: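 Human CYP3A4 (20 nM) with Luciferin-PPXE at 25 uM (its KM) in 200 mM KPO4; 10 min compound preincubation, then NADPH regeneration and 60 min reaction at RT. Luciferin read by luminescence; normalized to 57 uM ketoconazole full inhibition.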

Assay [10] in a line: qHTS Assay for Lipid Storage Modulators (AID 1519; calls by dose curve). Conditions: Drosophila S3 cells, BODIPY lipid droplet/cell ratio, laser cytometry, cells loaded with oleic acid; for activity change, negative = inhibition: at 57.5 µM (top of the series). Put shortly: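 Cells seeded at 5,000 per well were treated with compounds over a concentration series and loaded with oleic acid (400 uM, as added). Lipid droplet fluorescence (488 nm excitation, 500-530 nm channel) was read by laser-scanning cytometry and normalized to 20 uM Triacsin C.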

Assay [11] is described as follows: Primary qHTS for small molecule stabilizers of the endoplasmic reticulum resident proteome: Secreted ER Calcium Modulated Protein (SERCaMP) assay (AID 1508630; active = well fitted curve in the direction sought with a large enough effect; an effect the other way counts as inactive or inconclusive; note: % is set by controls: 0 for no effect and ±100 for the full control effect). Conditions: SH-SY5Y GLuc-SERCaMP (Gaussia luciferase released on ER calcium loss) secretion, thapsigargin, luminescence; series mostly up to 38.4 µM. In a few lines:
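GLuc-SERCaMP-expressing SH-SY5Y cells, pretreated 16 h with compound, are challenged with thapsigargin to empty ER calcium stores; after 4 h, coelenterazine is added directly to the medium and luminescence is imaged.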

The target of assay [12] is Cytochrome P450 2C19 (Homo sapiens) (UniProt P33261). Nature of the assay: qHTS Assay for Inhibitors and Substrates of Cytochrome P450 2C19 (AID 899; active = well fitted curve in the direction sought with a large enough effect; an effect the other way counts as inactive or inconclusive; note: potency is the fitted concentration of half-maximal effect; nearly all actives have a fitted effect of over 60% in size). Conditions: recombinant CYP2C19, luciferin-H EGE luminescence; series mostly up to 57.1 µM. In a few lines:
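NADPH-dependent conversion of Luciferin-H EGE (10uM, at KM) by 5nM enzyme in 50mM KPO4, 60 min at 37C following 10 min compound preincubation. Stopped with luciferin detection buffer; luminescence read after 20 min.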

For assay [13], the target named is Cytochrome P450 2D6 (Homo sapiens) (UniProt P10635). Nature of the assay: qHTS Assay for Inhibitors and Substrates of Cytochrome P450 2D6 (AID 891; active = well fitted curve in the direction sought with a large enough effect; an effect the other way counts as inactive or inconclusive; note: potency is the fitted concentration of half-maximal effect; nearly all actives have a fitted effect of over 60% in size). Conditions: recombinant CYP2D6, luciferin-ME EGE luminescence; series mostly up to 57.1 µM. In a few lines:
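Human CYP2D6 (5 nM) with 30 uM Luciferin-ME EGE (at Km) in 100 mM KPO4, compound preincubated 10 min, then NADPH regeneration system for 60 min at room temperature. Luciferin read by luminescence; normalized to 1.43 uM quinidine.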

[14] abbreviates: measured here: cell count channel max response.
[15] abbreviates: measured here: lipid channel max response.

SMILES strings stand for the structures. Inconclusive results are not listed. The source made the active and inactive calls. Unless noted, calls come from the whole dose curve; as a rule, active = well fitted curve in either direction with a large enough effect (not every such curve was filed as active); inconclusive = small, poorly fitted or top-dose-only effect, or another doubt; inactive = flat fitted curve, though single readings scatter.

3',5'-cyclic-AMP phosphodiesterase 4B (Homo sapiens), sequence (Q07343 whole entry, looked up): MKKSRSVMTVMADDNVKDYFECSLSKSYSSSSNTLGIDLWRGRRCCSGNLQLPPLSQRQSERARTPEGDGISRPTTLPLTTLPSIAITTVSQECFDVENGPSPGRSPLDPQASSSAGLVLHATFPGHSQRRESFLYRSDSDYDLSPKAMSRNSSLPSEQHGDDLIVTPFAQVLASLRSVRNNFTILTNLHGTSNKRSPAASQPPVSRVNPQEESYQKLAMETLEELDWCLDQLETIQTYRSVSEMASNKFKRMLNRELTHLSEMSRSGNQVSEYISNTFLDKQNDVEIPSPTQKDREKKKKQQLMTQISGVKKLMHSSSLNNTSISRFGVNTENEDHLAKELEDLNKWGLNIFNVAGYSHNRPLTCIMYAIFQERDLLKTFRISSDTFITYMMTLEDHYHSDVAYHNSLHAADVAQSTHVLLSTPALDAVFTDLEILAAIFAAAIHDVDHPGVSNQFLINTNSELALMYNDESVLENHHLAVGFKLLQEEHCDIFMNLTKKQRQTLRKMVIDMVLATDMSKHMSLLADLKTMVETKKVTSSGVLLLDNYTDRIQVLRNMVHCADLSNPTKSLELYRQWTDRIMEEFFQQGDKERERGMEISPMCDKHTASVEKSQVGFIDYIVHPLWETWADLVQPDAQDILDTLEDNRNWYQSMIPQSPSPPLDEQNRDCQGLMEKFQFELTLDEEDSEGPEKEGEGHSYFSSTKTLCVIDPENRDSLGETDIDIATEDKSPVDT
Lysosomal acid glucosylceramidase (Homo sapiens), sequence (P04062 whole entry, looked up): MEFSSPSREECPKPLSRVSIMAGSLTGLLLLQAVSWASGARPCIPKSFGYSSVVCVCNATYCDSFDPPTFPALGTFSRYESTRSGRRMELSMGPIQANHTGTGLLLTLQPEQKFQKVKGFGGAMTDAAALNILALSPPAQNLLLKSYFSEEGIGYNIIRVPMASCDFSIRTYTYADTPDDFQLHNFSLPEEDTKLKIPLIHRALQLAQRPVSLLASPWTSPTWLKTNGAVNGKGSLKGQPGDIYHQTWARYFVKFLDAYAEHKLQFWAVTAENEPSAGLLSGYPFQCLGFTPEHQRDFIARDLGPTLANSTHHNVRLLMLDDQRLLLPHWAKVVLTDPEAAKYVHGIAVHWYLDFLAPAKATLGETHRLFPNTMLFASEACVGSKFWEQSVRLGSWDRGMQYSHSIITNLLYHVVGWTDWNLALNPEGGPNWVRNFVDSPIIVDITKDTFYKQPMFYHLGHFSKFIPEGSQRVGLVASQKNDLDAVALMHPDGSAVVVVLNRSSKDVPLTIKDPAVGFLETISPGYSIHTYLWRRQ
Cytochrome P450 1A2 (Homo sapiens), sequence (P05177 whole entry, looked up): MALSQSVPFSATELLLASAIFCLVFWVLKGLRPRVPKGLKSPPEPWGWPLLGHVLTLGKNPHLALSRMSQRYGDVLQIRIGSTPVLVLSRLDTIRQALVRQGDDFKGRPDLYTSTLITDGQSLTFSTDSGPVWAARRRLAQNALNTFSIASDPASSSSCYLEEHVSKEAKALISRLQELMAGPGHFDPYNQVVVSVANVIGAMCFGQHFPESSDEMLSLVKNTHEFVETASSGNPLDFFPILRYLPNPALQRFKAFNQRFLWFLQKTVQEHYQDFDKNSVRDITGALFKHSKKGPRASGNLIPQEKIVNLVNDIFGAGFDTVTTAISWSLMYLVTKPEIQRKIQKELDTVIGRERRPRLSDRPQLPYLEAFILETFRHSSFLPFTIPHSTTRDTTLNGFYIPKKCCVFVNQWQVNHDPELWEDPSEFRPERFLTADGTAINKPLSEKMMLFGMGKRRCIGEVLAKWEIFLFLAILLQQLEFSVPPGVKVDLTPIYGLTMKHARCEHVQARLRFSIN
Glucocorticoid receptor (Homo sapiens), sequence (P04150 whole entry, looked up, the tested form may be a part): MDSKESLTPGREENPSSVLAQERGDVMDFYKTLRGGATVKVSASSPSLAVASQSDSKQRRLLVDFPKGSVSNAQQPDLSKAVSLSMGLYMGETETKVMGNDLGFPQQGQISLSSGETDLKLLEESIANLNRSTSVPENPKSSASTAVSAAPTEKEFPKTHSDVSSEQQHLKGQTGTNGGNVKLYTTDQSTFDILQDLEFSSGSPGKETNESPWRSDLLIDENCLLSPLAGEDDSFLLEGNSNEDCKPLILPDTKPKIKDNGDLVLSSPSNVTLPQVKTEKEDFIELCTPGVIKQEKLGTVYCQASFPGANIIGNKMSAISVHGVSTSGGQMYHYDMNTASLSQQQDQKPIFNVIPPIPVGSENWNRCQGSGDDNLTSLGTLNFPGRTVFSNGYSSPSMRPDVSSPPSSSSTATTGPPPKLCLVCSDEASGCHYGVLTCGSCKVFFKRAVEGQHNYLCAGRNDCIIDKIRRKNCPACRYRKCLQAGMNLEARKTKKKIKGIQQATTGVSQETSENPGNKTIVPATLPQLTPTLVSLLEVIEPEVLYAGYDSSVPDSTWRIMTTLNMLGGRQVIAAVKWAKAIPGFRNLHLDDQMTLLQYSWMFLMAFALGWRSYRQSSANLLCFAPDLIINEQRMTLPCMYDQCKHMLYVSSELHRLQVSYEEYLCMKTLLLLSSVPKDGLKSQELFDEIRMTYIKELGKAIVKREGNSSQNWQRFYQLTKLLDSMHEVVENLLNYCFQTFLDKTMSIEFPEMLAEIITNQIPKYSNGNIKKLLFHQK
Cytochrome P450 3A4 (Homo sapiens), sequence (P08684 whole entry, looked up): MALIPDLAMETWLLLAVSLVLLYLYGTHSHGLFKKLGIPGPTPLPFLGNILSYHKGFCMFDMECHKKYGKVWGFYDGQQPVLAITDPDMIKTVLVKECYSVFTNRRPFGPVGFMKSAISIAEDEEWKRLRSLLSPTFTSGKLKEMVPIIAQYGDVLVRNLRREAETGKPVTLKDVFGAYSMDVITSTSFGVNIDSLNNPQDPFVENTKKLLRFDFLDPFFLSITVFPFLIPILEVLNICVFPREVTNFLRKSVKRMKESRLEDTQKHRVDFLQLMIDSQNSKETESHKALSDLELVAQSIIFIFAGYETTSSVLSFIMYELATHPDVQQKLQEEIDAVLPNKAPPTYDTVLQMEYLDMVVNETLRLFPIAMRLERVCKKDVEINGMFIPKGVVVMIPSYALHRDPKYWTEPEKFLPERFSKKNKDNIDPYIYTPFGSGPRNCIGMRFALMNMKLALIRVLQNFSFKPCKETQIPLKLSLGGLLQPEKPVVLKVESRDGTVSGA
Cytochrome P450 2D6 (Homo sapiens), sequence (P10635 whole entry, looked up): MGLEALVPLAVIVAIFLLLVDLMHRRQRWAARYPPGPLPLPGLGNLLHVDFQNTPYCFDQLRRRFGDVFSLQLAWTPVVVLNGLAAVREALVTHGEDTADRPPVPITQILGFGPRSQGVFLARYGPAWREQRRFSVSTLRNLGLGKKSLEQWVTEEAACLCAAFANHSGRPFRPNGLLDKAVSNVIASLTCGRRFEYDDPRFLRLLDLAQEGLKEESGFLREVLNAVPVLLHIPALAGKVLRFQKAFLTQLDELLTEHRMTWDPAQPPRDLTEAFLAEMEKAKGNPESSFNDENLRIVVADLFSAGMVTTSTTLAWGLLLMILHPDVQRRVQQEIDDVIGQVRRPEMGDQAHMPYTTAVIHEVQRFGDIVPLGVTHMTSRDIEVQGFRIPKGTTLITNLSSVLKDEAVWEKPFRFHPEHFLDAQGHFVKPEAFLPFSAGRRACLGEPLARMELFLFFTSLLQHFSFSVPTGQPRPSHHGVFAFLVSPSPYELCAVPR
Cytochrome P450 2C19 (Homo sapiens), sequence (P33261 whole entry, looked up): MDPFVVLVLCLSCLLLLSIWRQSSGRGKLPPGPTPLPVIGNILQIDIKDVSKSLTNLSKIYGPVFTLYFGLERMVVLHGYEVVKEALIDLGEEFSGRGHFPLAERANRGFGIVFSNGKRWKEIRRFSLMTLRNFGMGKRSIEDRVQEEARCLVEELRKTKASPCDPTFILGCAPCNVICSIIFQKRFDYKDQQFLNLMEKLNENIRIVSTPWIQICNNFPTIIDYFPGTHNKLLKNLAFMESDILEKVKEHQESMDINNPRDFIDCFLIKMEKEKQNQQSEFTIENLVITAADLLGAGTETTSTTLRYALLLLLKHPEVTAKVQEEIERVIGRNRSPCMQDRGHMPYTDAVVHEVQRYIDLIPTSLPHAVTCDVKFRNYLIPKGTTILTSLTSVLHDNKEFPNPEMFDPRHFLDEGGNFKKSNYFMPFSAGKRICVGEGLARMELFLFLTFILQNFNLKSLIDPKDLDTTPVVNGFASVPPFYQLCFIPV

Take `Cc1noc(C)c1C(=O)N1CCC2(CCCN(Cc3nccs3)C2)CC1`: the Potency in [1] is > 11.4 µM (inactive); in assay [6], > 46 µM (inactive). Moreover, the activity change, negative = inhibition in assay [2] is -7.07% (inactive); in assay [4] it was -16.6% (inactive); in assay [10], 5.37% (inactive). The Potency entry in assay [3], in assay [8], in [9] and in assay [11] was “inactive” throughout. Besides, in [5], the activity, negative = inhibition was -1.5% (inactive). Further, the outcome in assay [7] was inactive. In addition, the max response in assay [10] (setting [14]) was found to be 14.6%; in assay [10] (setting [15]), 22.3%.

With `COc1ccccc1CN1CC2(CCN(C(=O)c3cnccn3)CC2)C1`, the Potency is > 11.4 µM (inactive) in assay [1] and > 46 µM (inactive) in assay [6]. Besides, the figures for the activity change, negative = inhibition in assay [2], in assay [4] and in assay [10] were 2.43% (inactive), -17.5% (inactive) and 3% (inactive), respectively. For the same compound, the Potency entry in assay [3], in assay [8], in assay [9] and in [11] was “inactive” throughout. Besides, the activity, negative = inhibition in assay [5] was -6.42% (inactive). In [7], the compound was called inactive. Besides, the figures for the max response in assay [10] (setting [14]) and in [10] (setting [15]) were 12% and 20.3%, respectively.

As to `Cc1noc(C)c1C(=O)N1CCC2(CCCN(c3ccccc3)C2)CC1`, the results for the Potency in assay [1] and in assay [6] were > 11.4 µM (inactive) and > 46 µM (inactive), respectively. The results for the activity change, negative = inhibition in [2], in assay [4] and in assay [10] were -12.1% (inactive), -9.55% (inactive) and -0.946% (inactive), respectively. The Potency result in assay [3], in assay [8], in [9] and in [11] was “inactive” in each case. The activity, negative = inhibition in assay [5] is -1.28% (inactive). In assay [7], the result was inactive. The max response in assay [10] (setting [14]) turned out to be 8.91%; in assay [10] (setting [15]), 9.27%.

With `O=C(c1ccco1)N1CCC[C@@]2(CCN(c3ccccc3)C2)C1`, the Potency in assay [1] is > 11.4 µM (inactive); in [3], 7.94 µM (active); in assay [6], > 46 µM (inactive); in [12], 5.01 µM (active). Further, the figures for the activity change, negative = inhibition in assay [2], in [4] and in assay [10] were -8.72% (inactive), -13.1% (inactive) and -7.59% (inactive), respectively. Also, the activity, negative = inhibition in assay [5] is -4.84% (inactive). For the same compound, the outcome in [7] was inactive. The Potency result in assay [8], in assay [9] and in assay [11] was “inactive” in each case. The figures for the max response in assay [10] (setting [14]) and in [10] (setting [15]) were 11.4% and 4.34%, respectively.

Consider `CC(C)NC(=O)N1CC[C@@]2(CCCN(C(=O)c3csnn3)C2)C1`, for which the Potency in assay [1] is > 11.4 µM (inactive); in assay [6], > 46 µM (inactive). Also, the activity change, negative = inhibition is 8.93% (inactive) in assay [2], 20.3% (inactive) in [4] and -0.319% (inactive) in assay [10]. In addition, the Potency entry in assay [3], in assay [9] and in assay [11] was “inactive” in each case. Moreover, the activity, negative = inhibition in [5] was 10.6% (inactive). Further, the outcome in [7] was inactive. Moreover, the max response in assay [10] (setting [14]) came to 4.92%; in [10] (setting [15]) it was 7.3%.

As for `c1ccc(-c2ccc(N3CC4(CCNCC4)C3)cc2)cc1`, the figures for the Potency in assay [1], in assay [3] and in assay [6] were > 11.4 µM (inactive), 15.8 µM (active) and > 46 µM (inactive), respectively. The activity change, negative = inhibition in assay [2] is 5.34% (inactive); in [4], 4.74% (inactive); in assay [10], -2.41% (inactive). In [5], the activity, negative = inhibition is 4.95% (inactive). For the same compound, the Potency result in [8], in [9] and in [11] was “inactive” throughout. The max response in assay [10] (setting [14]) was -25%; in assay [10] (setting [15]), -25.6%.

Take `COc1ccccc1CN1CCC2(CC1)CCN(C(C)=O)CC2`: the Potency in [1] was > 11.4 µM (inactive); in [6], > 46 µM (inactive); in assay [13], 5.01 µM (active). Moreover, the values for the activity change, negative = inhibition in assay [2], in assay [4] and in [10] were -6.68% (inactive), -28.3% (inactive) and 0.897% (inactive), respectively. Further, the Potency result in assay [3], in assay [8] and in assay [11] was “inactive” each time. Besides, the activity, negative = inhibition in assay [5] was 0.91% (inactive). In assay [7], the result was inactive. Further, the max response in [10] (setting [14]) worked out at 3.13%; in assay [10] (setting [15]), 3.76%.

Source of the values: PubChem BioAssay (NCATS).
